# Source: PubChem BioAssay (Tox21)
# Several values for one entry are separate records, joined by “and”; a condition that tells them apart may be missing. Identical values can stand only once. Records with an inconclusive call do not appear. A call without a number means that no potency is given here. Activity calls are given as the source filed them. Unless noted, calls follow the shape of the dose curve; as a rule, active = well fitted curve in the direction sought with a large enough effect in the repeat runs; inconclusive = weak or mixed curves; inactive = no such curve, though single readings can be large; an effect the other way counts as inactive or inconclusive.
# Experiments:
# [1] = qHTS assay for identifying genotoxic compounds that show differential cytotoxicity against isogenic chicken DT40 cell lines with known DNA damage response pathways - Rev3 mutant cell line (AID 743014); also: nearly all actives have a fitted effect of over 55% in size; also: potency is read from the fitted curve at half-maximal effect
# [2] = qHTS assay for identifying genotoxic compounds that show differential cytotoxicity against isogenic chicken DT40 cell lines with known DNA damage response pathways - Rad54/Ku70 mutant cell line (AID 743015); also: nearly all actives have a fitted effect of over 60% in size; also: potency is read from the fitted curve at half-maximal effect
# [3] = qHTS assay to identify small molecule antagonists of the androgen receptor (AR) signaling pathway - cell viability counter screen (AID 743033; also: nearly all actives have a fitted effect of over 45% in size; also: potency is read from the fitted curve at half-maximal effect)
# [4] = qHTS assay to identify small molecule antagonists of the androgen receptor (AR) signaling pathway using the MDA cell line - cell viability counter screen (AID 743041; also: nearly all actives have a fitted effect of over 45% in size; also: potency is read from the fitted curve at half-maximal effect)
# How it was run: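 MDA-kb2 AR-luc cells (MMTV-luciferase, AR/GR responsive) treated with compounds plus R1881 agonist for 16 h at 37C. CellTiter-Fluor added at 15.5 h; fluorescence read after 30 min in the same wells.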
# [5] = qHTS assay for identifying genotoxic compounds that show differential cytotoxicity against isogenic chicken DT40 cell lines with known DNA damage response pathways - wild type cell line (AID 743012); also: nearly all actives have a fitted effect of over 60% in size; also: potency is read from the fitted curve at half-maximal effect
# How it was run: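 Parental DNA repair-proficient DT40 cells, 300 per well, were pre-incubated ~0.5 h at 37 C/5% CO2, pin-dosed with compounds in DMSO, then incubated 40 h. Viability was read as CellTiter-Glo luminescence after 30 min at room temperature.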
# [6] = molecular target: Androgen receptor (Homo sapiens) (UniProt P10275); experiment: qHTS assay to identify small molecule antagonists of the androgen receptor (AR) signaling pathway (AID 743035; active = well fitted inhibition curve with a large enough effect in the signal ratio in the repeat runs, not every such curve was filed as active; the % refers to the signal ratio; also: potency is read from the fitted curve at half-maximal effect)
# How it was run: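 HEK293 cells stably carrying a UAS-driven beta-lactamase reporter (AR-UAS-bla GripTite) were plated for 4 h at 37C, then given compound and the agonist R1881 and incubated 16 h. Reporter activity was read by LiveBLAzer B/G FRET fluorescence after 2 h at room temperature.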
# [7] = molecular target: Androgen receptor (Homo sapiens) (UniProt P10275); experiment: qHTS assay to identify small molecule agonists of the androgen receptor (AR) signaling pathway using the MDA cell line (AID 743040; also: nearly all actives have a fitted effect of over 20% in size)
# How it was run: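 MDA-kb2 breast carcinoma cells carrying MMTV-luciferase (responsive to AR and GR), plated 5 h then treated 16 h with compounds at 37C, 0% CO2. Read-out was ONE-Glo luminescence after 30 min at room temperature.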
# [8] = molecular target: Androgen receptor (Homo sapiens) (UniProt P10275); experiment: qHTS assay to identify small molecule antagonists of the androgen receptor (AR) signaling pathway using the MDA cell line (AID 743042; also: nearly all actives have a fitted effect of over 55% in size)
# How it was run: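 MDA-kb2 breast carcinoma cells carrying MMTV-luciferase (AR/GR responsive) were co-treated with compounds and the agonist R1881 for 16 h at 37C. Inhibition read as ONE-Glo luminescence; CellTiter-Fluor fluorescence measured in parallel for cytotoxicity.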
# [9] = molecular target: Androgen receptor (Homo sapiens) (UniProt P10275); experiment: qHTS assay to identify small molecule agonists of the androgen receptor (AR) signaling pathway (AID 743036; active = well fitted activation curve with a large enough effect in the signal ratio in the repeat runs, with a control signal flat, not every such curve was filed as active; the % refers to the signal ratio)
# How it was run: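 Fluorescence from a beta-lactamase FRET substrate served as read-out in AR-UAS-bla GripTite HEK293 cells. Cells were treated with DMSO-dissolved compounds for 16 h at 37C, then with LiveBLAzer B/G substrate for 2 h at room temperature.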
# Chain of Androgen receptor (Homo sapiens) (P10275 whole entry, looked up): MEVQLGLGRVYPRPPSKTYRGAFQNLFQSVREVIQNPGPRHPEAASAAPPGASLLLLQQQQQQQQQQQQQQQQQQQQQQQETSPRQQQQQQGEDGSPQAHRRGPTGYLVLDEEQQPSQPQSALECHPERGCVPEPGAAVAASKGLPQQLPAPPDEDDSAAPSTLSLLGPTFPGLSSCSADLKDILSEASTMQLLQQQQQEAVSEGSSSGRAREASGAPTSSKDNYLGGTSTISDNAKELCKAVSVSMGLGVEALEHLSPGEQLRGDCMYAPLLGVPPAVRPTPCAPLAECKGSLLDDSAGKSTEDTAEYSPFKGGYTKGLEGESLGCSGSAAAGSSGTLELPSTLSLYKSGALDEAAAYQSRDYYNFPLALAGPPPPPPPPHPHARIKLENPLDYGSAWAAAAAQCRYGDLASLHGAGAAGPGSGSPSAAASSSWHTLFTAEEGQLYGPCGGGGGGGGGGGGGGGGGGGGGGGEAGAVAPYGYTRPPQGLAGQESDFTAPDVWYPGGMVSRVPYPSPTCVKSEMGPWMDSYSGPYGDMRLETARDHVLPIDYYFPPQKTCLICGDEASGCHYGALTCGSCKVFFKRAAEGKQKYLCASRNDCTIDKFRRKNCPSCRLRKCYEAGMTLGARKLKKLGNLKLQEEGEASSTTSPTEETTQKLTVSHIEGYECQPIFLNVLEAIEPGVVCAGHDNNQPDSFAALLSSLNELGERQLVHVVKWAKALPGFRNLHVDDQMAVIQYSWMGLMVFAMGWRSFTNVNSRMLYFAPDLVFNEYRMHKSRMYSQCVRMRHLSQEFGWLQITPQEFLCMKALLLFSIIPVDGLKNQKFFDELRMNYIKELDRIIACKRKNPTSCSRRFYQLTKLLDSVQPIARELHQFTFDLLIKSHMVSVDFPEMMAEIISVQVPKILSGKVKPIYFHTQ
structure (smiles),measurement,setting,value
O=C1CCc2ccc(OCCCCN3CCN(c4cccc(Cl)c4Cl)CC3)cc2N1,Potency,[1],5.31 µM (active)
same,Potency,[2],6.68 µM (active)
same,Potency,[3],inactive
same,Potency,[4],inactive
COc1ccc(NC(=O)CC(C)=O)cc1,Potency,[1],inactive
same,Potency,[2],inactive
same,Potency,[3],inactive
same,Potency,[4],inactive
CN1CCN(Cc2cc(-c3ccc4[nH]c(=O)oc4c3)co2)[C@@H](c2ccc(F)cc2)C1,Potency,[5],14.8 µM (active)
same,Potency,[2],14.8 µM (active)
same,Potency,[4],inactive
C=CC(=O)OCCOC(=O)C=C,Potency,[5],7.7 µM (active)
same,Potency,[2],10.9 µM (active)
same,Potency,[3],inactive
same,Potency,[6],inactive
same,outcome,[7],inactive
same,Potency,[4],inactive
same,Potency,[8],inactive
Cc1ccc(N/N=c2\c(=O)cc/c(=N\Nc3ccc(S(=O)(=O)O)cc3)c2=O)c(C)c1,Potency,[1],inactive
same,Potency,[2],inactive
same,Potency,[3],inactive
same,Potency,[4],27.3 µM (active)
O=C(O)c1cc(N=Nc2ccc([N+](=O)[O-])cc2)ccc1O,Potency,[5],inactive
same,Potency,[2],inactive
same,Potency,[3],inactive
same,Potency,[4],47.7 µM (active)
Oc1cc(Cl)cc(Cl)c1Cl,Potency,[3],50.2 µM (active)
Nc1ccc(Oc2ccc(Cl)cc2)cc1,Potency,[5],inactive
same,Potency,[2],59.8 µM (active)
same,Potency,[3],inactive
same,Potency,[4],inactive
CC(N=C(NC#N)Nc1ccncc1)C(C)(C)C (stereo not drawn),Potency,[3],inactive
same,Potency,[4],inactive
Sc1nc2ccccc2s1,Potency,[4],inactive
COC1=C(OC)C(=O)C(CCCCCCCCCCO)=C(C)C1=O,Potency,[1],13.3 µM (active)
same,Potency,[2],10.6 µM (active)
same,Potency,[3],inactive
same,Potency,[6],16.9 µM (active)
same,outcome,[7],inactive
same,Potency,[4],inactive
same,Potency,[8],inactive
C=CCn1c(=O)n(CC=C)c(=O)n(CC=C)c1=O,Potency,[5],inactive
same,Potency,[2],inactive
same,Potency,[3],inactive
same,Potency,[4],inactive
Nc1ccc(NCCO)c([N+](=O)[O-])c1,Potency,[2],inactive
same,Potency,[3],inactive
C[Si](Cl)(c1ccccc1)c1ccccc1,Potency,[5],inactive
same,Potency,[3],inactive
same,Potency,[4],inactive
O=C1c2ccccc2C(=O)N1SC1CCCCC1,Potency,[1],6.85 µM (active) and 5.45 µM (active)
same,Potency,[2],17.2 µM (active) and 4.33 µM (active)
same,Potency,[3],38.9 µM (active) and 49 µM (active)
CC(C)Cn1cnc2c(N)nc3ccccc3c21,Potency,[5],inactive
same,Potency,[3],inactive
same,Potency,[9],inactive
same,outcome,[7],inactive
same,Potency,[4],inactive
same,Potency,[8],inactive
Nc1nc2c(ncn2COCCO)c(=O)[nH]1,Potency,[1],2.27 µM (active)
same,Potency,[2],4.52 µM (active)
same,Potency,[3],inactive
same,Potency,[4],inactive
